Mtb FBA inh – Mtb fructose-bisphosphate aldolase inhibition | purified M. tuberculosis FBA, fluorescence read-out | 2.3% of 360,000 active | P9WQA3 | inhibition, % at 1 µM;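 note: 0% = vehicle and 100% = reference inhibitor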
Mtb betalactam – beta-lactam sensitization of Mtb H37Rv | M. tuberculosis H37Rv growth with meropenem, percent inhibition | inhibition, % at 25 µM | 0.27% of 330,000 active; call rule not given here;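 note: growth measured after seven days incubation then overnight dye step; 0% = bacteria only wells and 100% = bacteria with antibiotic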
UGM FP inh – inhibitors of M. tuberculosis UDP-galactopyranose mutase; inhibition, % at 10 µM; purified UGM, fluorescence polarization probe displacement; 0.06% of 320,000 active; AID 504406; in the data active = inhibition above about 10%, passing the limit was not always enough; inconclusive = no clear call, values can overlap the other calls
Rv3671c protease – inhibits the M. tuberculosis serine protease Rv3671c. P9WHR9. inhibition, % at 5.96 µM. 0.048% of 320,000 active. AID 2606; in the data active = inhibition above about 38%;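 note: extracellular domain of Rv3671c used as enzyme; 0% = enzyme with DMSO and 100% = no enzyme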
Target sequence (P9WHR9 whole entry, looked up, the tested form may be a part): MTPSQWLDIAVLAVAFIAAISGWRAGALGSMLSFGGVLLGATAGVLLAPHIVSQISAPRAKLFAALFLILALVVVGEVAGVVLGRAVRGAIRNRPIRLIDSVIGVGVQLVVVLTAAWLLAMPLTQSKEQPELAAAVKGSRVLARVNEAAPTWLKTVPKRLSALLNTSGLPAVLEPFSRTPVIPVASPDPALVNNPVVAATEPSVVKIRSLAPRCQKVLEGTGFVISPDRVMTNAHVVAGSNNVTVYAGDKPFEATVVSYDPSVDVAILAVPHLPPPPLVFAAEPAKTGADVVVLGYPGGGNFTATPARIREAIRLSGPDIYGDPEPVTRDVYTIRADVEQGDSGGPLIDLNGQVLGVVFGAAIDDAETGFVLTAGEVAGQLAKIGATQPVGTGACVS
GDH-TPI counter-1 – GDH-TPI coupled enzyme inhibition counter-screen; GDH-TPI coupled enzyme counterscreen, NADH absorbance; inhibition, % at 4.8 µM; 1.2% of 360,000 active; AID 588335; in the data active = inhibition above about 30%;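 note: 0% = DMSO wells and 100% = wells lacking the enzyme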
Mtb FBA confirm – confirmation of M. tuberculosis fructose-bisphosphate aldolase inhibitors; inhibition, % at 1 µM; shares compounds with Mtb FBA inh; 78% of 5,600 active; purified M. tuberculosis FBA, fluorescence read-out;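 note: 0% = vehicle wells and 100% = reference inhibitor wells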
GDH-TPI counter-2 – inhibits GDH-TPI coupling enzymes, flagging Mtb FBA hits. shares compounds with Mtb FBA inh. AID 652141. GDH-TPI coupled enzyme counterscreen, fluorescence. inhibition, % at 1 µM. 81% of 5,600 active; in the data active = inhibition above about 10%
Numbers without * were called inactive; u = inconclusive; x = no result given; + = active, no number. Most compounds without a hit are left out; they make up all but 3.5% or so of the library. Cut-off read from the data, not from the text of the source, unless noted: active = inhibition above about 27%; inactive = the rest.

SMILES	Mtb FBA inh	Mtb betalactam	UGM FP inh	Rv3671c protease	GDH-TPI counter-1	Mtb FBA confirm	GDH-TPI counter-2
COc1ccc(-c2cc(C(=O)N3CCN(c4ccccc4O)CC3)c3ccccc3n2)cc1	8	11	-3	-4	7	x	x
O=C1c2cccc3cccc(c23)C(=O)N1Cc1cccnc1	41*	-8	-4	-10	22	3	0
O=C(NCC1CCCO1)c1cc(-c2ccncc2)nc2ccccc12 (stereo not given)	1	x	x	x	-1	x	x
CCCN(CC1CC1)C(=O)COC(=O)c1oc2ccc(OCC)cc2c1C	42*	1	-5	-4	9	+	186*
COc1cc(OC)cc(C(=O)Nc2c(C)nn(-c3ccccc3)c2C)c1	8	-7	0	7	11	x	x
Cc1coc2c1c(C)cc1oc(=O)c(CC(=O)N[C@H](C(=O)O)C(C)C)c(C)c12	76*	2	0	3	11	51*	49*
COc1cccc(-c2nn(-c3ccc(F)cc3)cc2C(=O)NCC2CCCO2)c1 (stereo not given)	47*	-6	x	10	-9	+	+
Cc1ccc(-n2cc(CNCC3CC(=O)N(C4CC4)C3)c(-c3cccc(C)c3)n2)cc1 (stereo not given)	3	4	1	1	14	x	x
O=C(O)CCS(=O)(=O)c1nc(-c2cccs2)cc(C(F)(F)F)n1	38*	x	0	-5	31*	196*	128*
Cc1c(C)c2ccc(OCC(=O)N3CCN(Cc4ccccc4)CC3)cc2oc1=O	0	0	0	3	3	x	x
CC1CC(C)(C)CC2(C1)NC(=O)N(CC(=O)NC1CCCc3ccccc31)C2=O (stereo not given)	1	-5	1	-10	3	x	x
Cc1ccc2nc(-c3ccccc3)cn2c1	37*	9	-1	-4	-5	99*	88*
COc1ccc(C(=O)OC(C)C(=O)NC(C)CCc2ccccc2)c(OC)c1 (stereo not given)	-1	-4	-1	-5	5	x	x
Cc1ccc(C)c(N2CCN(C(=O)CCc3nc(-c4ccccc4Br)no3)CC2)c1	-4	x	x	x	-1	x	x
COC(=O)c1nn(-c2ccc3c(c2)OCO3)cc1O	26	67	-1	-2	0	x	x
COc1cccc(-c2c(-c3cc(OC)cc(OC)c3)n(C)c3ccc(-c4ccc5[nH]ccc5c4)cc23)c1	42*	-8	1	1	24	+	+
O=C(NCCc1cn2ccccc2n1)C1CCCCC1	27*	6	-1	11	4	109*	80*
O=[N+]([O-])c1ccc(/C=N/NC(=S)Nc2ccccc2)o1	0	65	-2	5	4	x	x
Cc1oc(S(=O)(=O)N(C)C)cc1C(=O)Nc1ccc(Cl)cc1	-1	4	-2	6	5	x	x
C[C@H]1[C@@H](OC(=O)CCC(=O)O)O[C@@H]2OC3(C)CC[C@H]4[C@H](C)CC[C@@H]1[C@@]24OO3	x	0	2	-4	x	x	x
COc1ccc(C2C(C(=O)c3ccco3)=C(O)C(=O)N2CC2CCCO2)c(OC)c1 (stereo not given)	0	3	-1	-3	6	x	x
Cc1nnc2sc(-c3ccc(-c4ccc(Cl)c(C(F)(F)F)c4)o3)nn12	76*	5	-1	-7	15	130*	115*
CN(C(=O)CSc1nc(N)c2c3c(sc2n1)CSC(C)(C)C3)c1ccccc1	31*	70	1	-19	3	61*	49*
CCc1ccccc1NC(=O)COc1ccc2oc(-c3ccc(OC)cc3)cc(=O)c2c1	35*	2	-1	7	21	75*	52*
Cc1onc(-c2ccccc2)c1C(=O)NNC(=S)NC(=O)c1ccc2c(c1)OCO2	-1	-2	10	9	-2	x	x
SMILES	Mtb FBA inh	Mtb betalactam	UGM FP inh	Rv3671c protease	GDH-TPI counter-1	Mtb FBA confirm	GDH-TPI counter-2
Cc1cc(O)c2c(C)c(CC(=O)N3C[C@H]4C[C@@H](C3)c3cccc(=O)n3C4)c(=O)oc2c1	2	3	1	-4	10	x	x
CCCC(=O)Nc1c(-c2ccc(OC)cc2)c(=O)c2ccccc2n1C	28*	-3	3	1	23	0	-3
COc1cccc(C2c3[nH]c4ccccc4c3C[C@H]3C(=O)N(CCCO)CC(=O)N23)c1OC (stereo not given in full)	-1	-2	-1	-4	6	x	x
CCOC(=O)C1CCN(c2c(NCCC(C)C)c(=O)c2=O)CC1	2	-9	-1	7	5	x	x
Cc1cc(C)c2c(N)c(C(=O)NNC(=O)c3ccccc3)sc2n1	6	-4	1	16	3	x	x
O=C(NCCc1ccccc1)c1cnc2ccccn2c1=O	105*	1	-2	-5	30	113*	88*
Cc1ccc(OCC(=O)N/N=C\c2ccc(-c3cccc(C(=O)O)c3)o2)c(C)c1	9	8	3	1	24	x	x
COc1cccc(-c2nn(C)c3sc(C(=O)NCc4ccc(C)cc4)cc23)c1	18	8	0	-93	5	x	x
Cc1c(NCc2cccnc2)cccc1C(=O)O	100*	-6	3	-1	-2	112*	100*
COc1ccc(N2CCN(S(=O)(=O)c3cn(C)cn3)CC2)cc1	3	4	2	-3	5	x	x
Nc1ncc(Br)cc1Br	1	0	x	-5	8	x	x
Cc1[nH]nc2c1C(c1cccc(O)c1)C1=C(CC(C)(C)CC1=O)N2 (stereo not given)	33*	-14	1	-4	9	17	14*
Cn1c(=O)c(NC2CCCCC2)c2c3c(cccc31)C(=O)c1ccccc1-2	-5	x	x	x	-3	x	x
COc1ccc(CCNS(=O)(=O)c2c(C)nc3scc(C)n3c2=O)cc1OC	0	2	0	1	4	x	x
Cc1cc(C)cc(NC(=S)Nc2cccc3ccccc23)c1	42*	32	0	-5	9	147*	129*
CC1(C(=O)Nc2ccc3c(c2)OCO3)Cc2c(-c3ccccc3)ccnc2O1 (stereo not given)	0	x	x	x	7	x	x
CNc1ccccc1C(=O)OCC(=O)Nc1ccc2c(c1)OCO2	53*	3	0	3	2	101*	69*
CC1(C)Cc2nc3sc4c(N(CCO)CCO)nnnc4c3cc2CO1	36*	-8	0	8	1	+	188*
CCN(CC)c1ccc(/C=N/NC(=O)c2ccc([N+](=O)[O-])cc2)cc1	1	1	1	1	0	x	x
O=C(N=Nc1c(O)[nH]c2ccc(F)cc12)C1COc2ccccc2O1 (stereo not given)	38*	-7	-1	5	14	131*	104*
COc1ccc(CNC(=O)C2(C)Cc3c(-c4ccc5c(c4)OCO5)ccnc3O2)cc1OC (stereo not given)	33*	x	x	x	4	114*	84*
Cc1coc2c1c(C)cc1oc(=O)c(CC(=O)NCC(=O)NCC(=O)O)c(C)c12	93*	4	1	x	20	+	+
